IL-1B inflam inh = inflammasome signaling inhibition, IL-1 beta readout; THP-1 LPS/ATP IL-1B secretion, AlphaLISA, 16 h; stronger effect = lower value; activity change, % at 57.5 µM; hit rate 4.7% among 360,000; in the data active = activity change below about -50%; inconclusive = mostly about -30% to -49%
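THP-1 cells pretreated 1 hr with compounds (up to 57.5 uM final), then stimulated with LPS (250 ng/mL final) plus ATP (1.25 mM final); secreted IL-1B measured by AlphaLISA after 16 hr, decreased signal indicating inhibition.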
TDP1 cell CPT = DT40-hTDP1 cell growth loss with CPT; Potency, µM (highest dose often 46.2 µM), usual class: inhibitors; hit rate 12% among 420,000; chicken DT40 Tdp1-/-;hTDP1 cells + 20 nM CPT, ATP luminescence, 48 h; also: nearly all actives have a fitted effect of over 55% in size
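Cell growth measured by CellTiter-Glo luminescence after a minimum 48 h, 37 C compound exposure with 20 nM CPT in Tdp1-knockout DT40 cells stably expressing hTDP1, seeded 400/well; qHTS titration format.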
Giardia killer = Giardia lamblia killing; activity change, % at 7.66 µM, hits read low; Giardia lamblia trophozoite viability; AID 540267; hit rate 0.15% among 340,000; in the data active = activity change below about -80%; inconclusive = between about -30% and that limit;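 also: parasites exposed to compound for two days anaerobically before the ATP read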
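Trophozoites 100 cells/well + cpd; 48 hrs, 37 deg C, anaerobic. ATPLite 1-Step added, 15-30 min RT, luminescence read (ATP-based viability).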
ELG1 repair inh = blocks ELG1-dependent DNA repair in HEK293T cells; HEK293T ELG1-luciferase reporter, luminescence, 16 h; DNA damage induced by 5-fluorouridine; Potency, µM (top dose mostly 46.1 µM), actives largely listed as inhibitors; hit rate 2.3% among 330,000; also: nearly all actives have a fitted effect of over 55% in size
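HEK293T cells expressing luciferase-tagged ELG1 (2,000/well) received 5-Fluorouridine plus compound or DMSO for 16 hr at 37 °C. Luciferase was read by ONE-Glo luminescence after 30 min at room temperature.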
TDP1 block = inhibitors of human tyrosyl-DNA phosphodiesterase TDP1; AID 485290; Potency, µM (series often up to 130 µM), most hits filed as inhibitors; Q9NUW8; hit rate 0.28% among 350,000; recombinant TDP1, AlphaScreen DNA substrate cleavage; also: nearly all actives have a fitted effect of over 40% in size
Target sequence (Q9NUW8 whole entry, looked up): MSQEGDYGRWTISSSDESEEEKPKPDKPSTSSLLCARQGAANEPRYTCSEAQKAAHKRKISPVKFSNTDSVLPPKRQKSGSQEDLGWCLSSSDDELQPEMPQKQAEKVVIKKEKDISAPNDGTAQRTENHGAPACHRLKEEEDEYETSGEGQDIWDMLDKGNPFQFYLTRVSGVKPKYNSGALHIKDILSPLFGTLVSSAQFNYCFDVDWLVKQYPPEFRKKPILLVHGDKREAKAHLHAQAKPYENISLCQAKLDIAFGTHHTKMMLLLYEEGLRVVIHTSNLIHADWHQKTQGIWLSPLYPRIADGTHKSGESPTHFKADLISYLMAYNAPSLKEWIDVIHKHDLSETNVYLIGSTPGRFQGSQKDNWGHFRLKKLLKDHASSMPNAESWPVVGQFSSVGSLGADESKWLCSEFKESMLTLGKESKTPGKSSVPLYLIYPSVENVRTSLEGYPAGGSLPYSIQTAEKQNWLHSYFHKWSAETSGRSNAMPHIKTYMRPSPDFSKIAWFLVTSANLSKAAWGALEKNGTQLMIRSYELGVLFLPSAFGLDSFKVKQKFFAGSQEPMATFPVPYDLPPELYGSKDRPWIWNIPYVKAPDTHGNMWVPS
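Compounds were preincubated with Tdp1 (1 nM final) for 15 min at room temperature before substrate (15 nM final) started a 5 min reaction; beads (10 ug/ml final) were then added for 10 min before AlphaScreen detection.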
TDP1 cell noCPT = qHTS for Inhibitors of human tyrosyl-DNA phosphodiesterase 1 (TDP1): qHTS in cells in absence of CPT | DT40 Tdp1-/- hTDP1 cells, no CPT, ATP luminescence, 48 h | Potency, µM (highest dose often 46.2 µM), most hits filed as inhibitors | hit rate 15% among 420,000 | AID 686978, 2013; also: nearly all actives have a fitted effect of over 55% in size
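Camptothecin absent (DMSO only). Human TDP1-complemented DT40 knockout cells, 400 cells/well, 37 °C for minimum 48 hr; ATP measured via CellTiter-Glo, 30 min dark incubation, luminescence.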
Hits are given with their value; – = inactive; ? = inconclusive; · = no result given; [ ] = another dose, or the depositor's remark. Compounds with a hit are over-represented: about 19% of the library has one in this group of screens. Unless noted, calls follow the shape of the dose curve; as a rule, active = well fitted curve in the direction sought with a large enough effect; inconclusive = small, poorly fitted or top-dose-only effect, or another doubt; inactive = no such curve, though single readings can be large; an effect the other way counts as inactive or inconclusive.

SMILES	IL-1B inflam inh	TDP1 cell CPT	Giardia killer	ELG1 repair inh	TDP1 block	TDP1 cell noCPT
CSc1ccc(Cl)c(C(=O)NCCCn2ccnc2)c1	–	–	–	–	·	–
COc1ccc(C2C(C(C)=O)=C(C)Nc3ncnn32)cc1 (configuration not stated)	–	–	–	–	·	–
Cc1nc(C(=O)NC2CCCCC2)sc1C1(C)CC(c2cccc([N+](=O)[O-])c2)=NO1 (configuration not stated)	–	?	–	?	–	23µM
CCOc1ccc(NC(=S)N(CCc2c(C)[nH]c3ccc(C)cc23)Cc2ccco2)cc1	?	?	–	16µM	–	?
O=[N+]([O-])c1cc(S(=O)(=O)c2ccc(N3CCCCC3)c([N+](=O)[O-])c2)ccc1N1CCCCC1	–	?	–	–	–	21µM
CCc1n[nH]c(=S)n1/N=C/c1cc(Br)c(OC)cc1OC	–	–	–	–	–	–
Cc1nc(N2CCOCC2)c2c(C(=O)N3CCN(c4ccccc4F)CC3)c(C)oc2n1	·	–	·	·	–	–
COc1ccc(S(=O)(=O)c2cn(C)c3cc(N4CCCCCC4)c(F)cc3c2=O)cc1	·	18µM	·	·	–	15µM
COCCNC(=O)c1ccc2nc(CCc3ccccc3)oc2c1	·	–	·	·	–	–
CC1=NN(C(=O)Cn2nc([N+](=O)[O-])cc2C)C(O)(C(F)(F)F)C1 (configuration not stated)	–	–	–	–	–	–
Cc1ccc(Cn2c(C(=O)Nc3cccc(Cl)c3)cc3sccc32)cc1	·	18µM	·	·	–	?
CCOC(=O)c1cc(-c2ccc(C)cc2)n(CC(=O)Nc2ccc(OC)cc2OC)c1C	·	23µM	·	·	–	?
COC(=O)c1sccc1S(=O)(=O)N(CC(=O)Nc1cccc(C)c1C)c1ccc(C)c(C)c1	·	21µM	·	·	–	23µM
CC(=O)Nc1ccc(OC(C)=O)cc1	·	–	·	·	–	–
CCCOc1ccc(CN(C(=O)Cc2coc3ccc(CC)cc23)C2CCS(=O)(=O)C2)cc1 (configuration not stated)	·	?	·	·	–	?
C#CCNC(=O)C[C@@H]1C[C@@]2(C(=O)OC)CCCCC=C2N(CCC2=CCCCC2)C1=O	–	?	·	·	·	18µM
COc1cccc(-c2ccc3ncnc(NCc4ccccc4)c3c2)c1	·	?	·	·	·	21µM
CNc1nc2c(c(=O)n(C)c(=O)n2C)n1Cc1ccccc1	–	?	–	–	–	13µM
Oc1ccc(Cl)cc1/C=N/c1nccs1	–	13µM	–	–	–	11µM
COc1cc(NC(=O)Cn2c(=O)nc(-c3ccccc3F)c3cc(Cl)ccc32)cc(OC)c1	·	14.6µM	·	·	–	10.3µM
CN(C)c1ccc(C(CNC(=O)c2cccc(C(F)(F)F)c2)N2CCCC2)cc1 (configuration not stated)	·	15µM	·	·	–	16µM
COc1cccc(Cn2c(=O)n(-c3ccc(Br)cc3F)c(=O)c3sc4ccccc4c32)c1	·	9.2µM	·	·	–	?
COc1ccc(CC(=O)Nc2cccc(-c3nnc(-c4ccc(C)cc4)o3)c2)cc1OC	-99.4	6.51µM	–	11.6µM	–	5.17µM
CCOC(=O)N1CCN(c2cc(N3CCOCC3)c(F)cc2[N+](=O)[O-])CC1	–	–	–	–	–	?
CCCCCCSc1cccc(-c2nc3ccc(Cl)cn3c2NCCCC)c1	–	16µM	–	·	·	13µM
SMILES	IL-1B inflam inh	TDP1 cell CPT	Giardia killer	ELG1 repair inh	TDP1 block	TDP1 cell noCPT
O=C(NNC(=S)NC(=O)c1cccnc1)c1ccccc1	–	?	–	–	–	23µM
CCOc1ccccc1NC(=O)c1c2c(nc3ccccc13)C(=O)N(C1CCCCC1)C2	·	6.5µM	·	·	–	5.8µM
COc1ccccc1-c1noc(CCC(=O)Nc2cccc(C)c2)n1	–	?	–	–	–	?
COc1cccc(NC(=S)NCc2ccc3c(c2)cc(C)n3C)c1	–	–	–	–	–	16.4µM
C=CC[C@@H]1[C@H](O)CC[C@@]2(C)[C@H]1CC[C@@H]1[C@@H]2CC[C@]2(C)C([C@H](C)CCCC(C)C)CC[C@@H]12 (some centres not stated)	·	·	·	·	–	·
CC(=O)Oc1ccc(Nc2ccccc2)cc1	–	18.4µM	–	–	–	?
COc1ccc(-c2cc(C(=O)N3CCN(S(=O)(=O)c4ccccc4)CC3)[nH]n2)cc1	–	21µM	–	?	·	?
O=C(C1CCCO1)N1N=C(c2ccc(Br)cc2)CC1c1ccco1 (configuration not stated)	?	?	–	?	–	14.6µM
COC(=O)c1ccc2nc(-c3cccc(Br)c3)c(CC3CCCCC3)n2c1	–	?	·	·	·	?
CCCCN1C(=O)C(NC(=O)c2ccc(C(C)(C)C)cc2)(C(F)(F)F)C(C(=O)OC)=C1C (configuration not stated)	·	?	·	·	–	23µM
CCCS(=O)(=O)N1CC(=O)N(c2ccc(C)cc2C)C(C)(C(=O)NC2CCCCCC2)C1 (configuration not stated)	·	–	·	·	–	–
CC(C)n1nccc1N(Cc1ccc(Cl)cc1)S(=O)(=O)c1ccccc1	-70.8	–	–	–	·	?
COc1cccc(CNC(=O)c2c(OC)cc(=O)n3c2CCN(C(=O)c2ccoc2C)CC3)c1	·	–	·	·	·	–
Cc1cc(-c2cc(N)n(-c3ccccc3)n2)c(C)n1C1CCCC1	–	29µM	–	?	–	?
O=C(CN(c1ccccn1)S(=O)(=O)c1ccccc1)N/N=C/c1cccc([N+](=O)[O-])c1	–	–	–	–	–	–
Cn1c(=O)c2c(nc(N/N=C/c3cccnc3)n2Cc2ccccc2)n(C)c1=O	–	12µM	–	?	–	26µM
CCN1CCN(c2ccc(S(=O)(=O)N3CCCCC3)cc2NC(=O)C(C)Oc2ccc(F)cc2)CC1 (configuration not stated)	?	18µM	–	?	·	18µM
COc1cccc(CNC(=O)C(CC(C)C)NS(=O)(=O)c2ccc3c(c2)oc(=O)n3C)c1 (configuration not stated)	·	–	·	·	–	–
Cc1cccc(N(Cc2ccccc2)C(=O)CN2C(=O)NC3(CCCC3)C2=O)c1	–	–	–	–	–	?
Cc1cccc(C(=O)Nc2nc(-c3ccc(Br)cc3)ns2)c1	·	–	·	·	–	?
CCOc1ccc(C(=O)/C=C/c2ccc(SC)cc2)cc1	–	?	–	–	–	?
COc1cc(/C=N/n2cnnc2)ccc1Oc1nc(Cl)ncc1F	–	16.4µM	–	?	–	?
CCc1nc2ccc(C(=O)NCCCN3CCN(c4ccc(F)cc4)CC3)cc2nc1CC	–	?	–	?	·	?
CCCCC(NC(C)=O)c1nc2ccccc2[nH]1 (configuration not stated)	–	–	–	?	–	–
Cc1nc(C)n(CCNS(=O)(=O)c2ccc(C)c(C)c2)n1	–	–	–	–	–	–
O=C1/C(=C/c2ccccn2)SC(=S)N1N1CCOCC1	–	–	–	–	–	–
